The text below walks through data of PubChem BioAssay (NCI).

Structures are written as SMILES. About 83,000 compounds went through this panel and 20% of them were active in at least one assay; those are over-represented in the sample as a whole.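 Plates (96-well) were seeded with cells, treated with compound at one concentration, and incubated for 48 hours before percent growth was determined.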 A number with no mark means an inactive call. Active and inactive are the calls of the source. The calls were made as follows: active = growth percent below 10; inactive = the rest.

Test in all cases: NCI-60 one-dose screen, 48 h (100 = growth as untreated, 0 = no growth, -100 = all killed)
The test system of experiment [1] is NCI-H23 lung. As to conditions: 10 µM unless noted.
Experiment [2] has as its system NCI-H226 lung. As to conditions: 10 µM unless noted.
Experiment [3] deals with NCI-H322M lung. Particulars: 10 µM unless noted.
Experiment [4] concerns HOP-62 NSCLC. As to conditions: 10 µM unless noted.
In experiment [5] the test system is HOP-92 NSCLC. Particulars: 10 µM.
For experiment [6], the system named is NCI-H522 lung. Particulars: 10 µM.
In experiment [7] the test system is A549/ATCC NSCLC. As to conditions: 10 µM unless noted.
In experiment [8] the test system is 786-0 renal. As to conditions: 10 µM unless noted.
Experiment [9] deals with COLO 205 colon. Particulars: 10 µM unless noted.
Experiment [10] concerns DU-145 prostate. As to conditions: 10 µM unless noted.
In experiment [11] the test system is K-562 leukemia. Particulars: 10 µM unless noted.
For experiment [12], the system named is MDA-MB-231 breast. As to conditions: 10 µM unless noted.
The test system of experiment [13] is RXF 393 renal. As to conditions: 10 µM unless noted.
For experiment [14], the system named is SF-268 CNS. Particulars: 10 µM unless noted.
For experiment [15], the system named is SF-295 CNS. As to conditions: 10 µM unless noted.
Experiment [16] has as its system SF-539 CNS. As to conditions: 10 µM unless noted.
The subject of experiment [17] is UACC-257 melanoma. As to conditions: 10 µM unless noted.
Experiment [18] has as its system M14 melanoma. As to conditions: 10 µM unless noted.
The test system of experiment [19] is MALME-3M melanoma. As to conditions: 10 µM unless noted.
Experiment [20] relates to NCI-H460 lung. Particulars: 10 µM unless noted.

As to `Cc1cc(CSc2ccc(Cl)cc2)ccc1N`, the growth in experiment [1] was 99.2%; in experiment [2], 82.9%; in experiment [3], 98.2%; in experiment [4], 110%; in [5], 85.2%; in experiment [6] it was 81.5%. Besides, the growth in experiment [7] was 60.3%; in experiment [8], 69.8%; in [9], 107%; in experiment [10], 88.5%; in experiment [11], 99.6%; in [12], 61.9%. Moreover, the growth in experiment [13] was 105%; in experiment [14], 70%; in experiment [15], 101%; in experiment [16] it was 62.9%; in experiment [17] it was 108%; in experiment [18] it was 101%.
In the case of `CCCCCCCCCCN1CC2CCCCC2C1` (stereo not given), the growth in [1] was 82.2%; in experiment [2], 76%; in experiment [3], 99.7%; in experiment [4], 69.4%; in experiment [5], 56.4%; in experiment [6], 67.1%. The growth was 97.3% in [7]; 86.6% in [8]; 61% in experiment [9]; 69% in experiment [10]; 24.4% in [11]; 108% in experiment [19]. Besides, the growth in [12] was 34.1%; in [13], 77.7%; in experiment [14], 72.2%; in [15], 85.1%; in experiment [16], 85.1%; in experiment [17], 87.2%. Besides, in [18], the growth is 73.3%.
Consider `Cc1ncc(C(=O)Nc2ccc(CN3CCN(C)CC3)c(C(F)(F)F)c2)cc1C#Cc1cnc(NC2CC2)c2ncccc12`, for which the growth in experiment [1] was -70.8% (active); in experiment [2], 39.7%; in experiment [3] it was -87.7% (active); in experiment [4], 16.9%; in experiment [5], 33.4%; in [6] it was -76.4% (active). Further, the growth in experiment [7] was -91.5% (active); in experiment [8], -85.2% (active); in [10], -83.1% (active); in [11], -56.8% (active); in [19] it was -88.5% (active); in experiment [12], -97.3% (active). The growth in experiment [13] was -90.6% (active); in experiment [14] it was -72.7% (active); in experiment [15] it was -91.8% (active); in experiment [16] it was -98.3% (active); in experiment [17], -65% (active); in [18], -89.8% (active).
Consider `O=C(Nc1cccc(Cn2c(=O)[nH]c3ccc(Oc4ncccn4)cc3c2=O)c1)c1cccc(F)c1`, for which the growth is 82.2% in [1]; 74.1% in experiment [2]; 86.4% in experiment [3]; 79% in experiment [4]; 60.9% in experiment [5]; 60.9% in [6]. The growth in experiment [7] was 70.2%; in experiment [8] it was 65.6%; in experiment [10], 80.1%; in [11], 45.1%; in experiment [19] it was 97.2%; in [12] it was 74.7%. Further, the growth in experiment [13] was 87.1%; in experiment [14], 74.1%; in experiment [15] it was 81.8%; in [16], 80.1%; in experiment [17], 67.3%; in [18] it was 78.6%.
For `COc1cc2c(c(OC)c1OC)C(=O)CC(c1cccc(C(=O)Nc3cccc(Br)c3)c1)O2` (stereo not given), the growth was 97% in [1]; 85.1% in experiment [2]; 81.5% in experiment [3]; 86% in [4]; 55.3% in [5]; 51.7% in [6]. For the same molecule, the growth in experiment [7] was 77.9%; in [8], 84%; in experiment [10], 87%; in experiment [11] it was 49.8%; in experiment [19], 85%; in [12], 63.7%. The growth was 88.8% in [13]; 73.6% in experiment [14]; 86.7% in [15]; 86.8% in experiment [16]; 76.8% in [17]; 73.1% in experiment [18].
Consider `COc1cc(OC)c2c(=O)cc(-c3ccccc3)oc2c1`, for which the growth is 106% in experiment [1]; 101% in [2]; 93.2% in experiment [3]; 104% in experiment [20]; 54.9% in [5]; 82.8% in experiment [6]. In addition, the growth was 96.7% in experiment [7]; 49% in experiment [8]; 117% in experiment [9]; 111% in experiment [10]; 98.4% in [11]; 97.2% in experiment [19]. Besides, the growth was 97% in experiment [12]; 99.8% in [13]; 104% in experiment [14]; 93.8% in experiment [15]; 108% in experiment [16]; 97.8% in [17].
`Nc1cc(N)c2nc(-c3ccccc3)c(NCCc3ccc(Cl)c(Cl)c3)nc2c1`: the growth in experiment [1] was -63.9% (active); in [2], -76.2% (active); in experiment [3], -91.7% (active); in experiment [20], -10.9% (active); in experiment [5] it was -78.5% (active); in [6], -72.1% (active). Also, the growth in experiment [7] was -62.8% (active); in experiment [8] it was -97.9% (active); in experiment [9] it was -62.4% (active); in experiment [10], -98.6% (active); in experiment [11] it was -16.9% (active); in [19], -93.3% (active). Further, the growth in experiment [12] is -71.1% (active); in experiment [13], -94.3% (active); in [14], 0.859% (active); in [15] it was -74.2% (active); in [16], -96.7% (active); in experiment [17], 5.16% (active).
With `CCCCCCN(CCCCCC)CCC(=O)Nc1ccc(S(=O)(=O)c2ccc(NC(=O)CCN(CCCCCC)CCCCCC)cc2)cc1`, the growth in experiment [1] is 84.3%; in experiment [2] it was 78.6%; in experiment [3] it was 75.3%; in experiment [4], 76.8%; in [5], 69.4%; in experiment [7] it was 94.1%. The growth is 90.5% in experiment [8]; 74.1% in experiment [9]; 95.4% in [10]; 7.37% (active) in experiment [11]; 96% in experiment [19]; 61% in experiment [12]. The growth in experiment [13] is 83.3%; in [14] it was 80.1%; in [15], 100%; in [16], 94.7%; in experiment [17], 99.8%; in experiment [18], 88.9%.
